Experimental findings from ChEMBL document CHEMBL1961873, “Compounds: GSK PKIS; Assays: Nanosyn kinase panel” (2012) are described below.

Structures are written as SMILES.

The test system of assay [1] is Tyrosine-protein kinase ABL1 (Homo sapiens), P00519 [T315I]. To be noted: at 1 µM.
Assay [2] relates to Tyrosine-protein kinase ABL1 (Homo sapiens), P00519 [Y253F]. The conditions noted are these: at 0.1 µM.
Assay [3] shares this test system. To be noted: at 1 µM.
The target of assay [4] is Tyrosine-protein kinase ABL1 (Homo sapiens) (UniProt P00519). The conditions noted are these: at 0.1 µM.
For assay [5] the target is unchanged. To be noted: at 1 µM.
In assay [6] the target is ALK tyrosine kinase receptor (Homo sapiens) (UniProt Q9UM73). To be noted: at 0.1 µM.
The target is the same in assay [7]. To be noted: at 1 µM.
Assay [8] has as its target Tyrosine-protein kinase ABL2 (Homo sapiens) (UniProt P42684). To be noted: at 0.1 µM.
The target is the same in assay [9]. The conditions noted are these: at 1 µM.
The target in assay [10] is Tyrosine-protein kinase receptor UFO (Homo sapiens) (UniProt P30530). The conditions noted are these: at 0.1 µM.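 Note: values are mean percent inhibition of AXL from the GSK PKIS screen.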
Chain of Tyrosine-protein kinase receptor UFO (Homo sapiens) (P30530 whole entry): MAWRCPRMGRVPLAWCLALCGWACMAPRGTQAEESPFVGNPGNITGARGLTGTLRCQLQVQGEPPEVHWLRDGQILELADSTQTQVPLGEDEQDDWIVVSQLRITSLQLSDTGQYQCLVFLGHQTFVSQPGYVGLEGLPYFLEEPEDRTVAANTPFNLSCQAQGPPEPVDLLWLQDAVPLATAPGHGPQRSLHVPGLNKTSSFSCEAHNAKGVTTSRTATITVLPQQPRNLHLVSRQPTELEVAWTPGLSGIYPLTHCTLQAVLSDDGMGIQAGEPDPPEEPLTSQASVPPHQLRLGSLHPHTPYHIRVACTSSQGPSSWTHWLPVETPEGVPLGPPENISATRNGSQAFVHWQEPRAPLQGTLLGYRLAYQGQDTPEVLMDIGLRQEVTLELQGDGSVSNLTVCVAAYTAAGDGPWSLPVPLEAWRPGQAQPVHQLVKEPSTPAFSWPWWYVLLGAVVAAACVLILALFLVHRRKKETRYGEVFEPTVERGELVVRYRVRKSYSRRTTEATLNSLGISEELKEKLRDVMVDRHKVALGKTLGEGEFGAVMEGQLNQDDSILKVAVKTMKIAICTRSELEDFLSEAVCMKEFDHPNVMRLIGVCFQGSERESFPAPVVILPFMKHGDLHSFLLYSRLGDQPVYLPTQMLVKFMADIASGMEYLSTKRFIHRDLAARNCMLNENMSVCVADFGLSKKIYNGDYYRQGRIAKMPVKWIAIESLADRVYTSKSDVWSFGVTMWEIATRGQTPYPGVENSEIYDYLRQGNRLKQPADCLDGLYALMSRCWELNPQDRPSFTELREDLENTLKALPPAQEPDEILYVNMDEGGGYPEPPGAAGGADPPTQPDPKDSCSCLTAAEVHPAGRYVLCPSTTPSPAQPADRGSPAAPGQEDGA

Chain of Tyrosine-protein kinase ABL2 (Homo sapiens) (P42684 whole entry): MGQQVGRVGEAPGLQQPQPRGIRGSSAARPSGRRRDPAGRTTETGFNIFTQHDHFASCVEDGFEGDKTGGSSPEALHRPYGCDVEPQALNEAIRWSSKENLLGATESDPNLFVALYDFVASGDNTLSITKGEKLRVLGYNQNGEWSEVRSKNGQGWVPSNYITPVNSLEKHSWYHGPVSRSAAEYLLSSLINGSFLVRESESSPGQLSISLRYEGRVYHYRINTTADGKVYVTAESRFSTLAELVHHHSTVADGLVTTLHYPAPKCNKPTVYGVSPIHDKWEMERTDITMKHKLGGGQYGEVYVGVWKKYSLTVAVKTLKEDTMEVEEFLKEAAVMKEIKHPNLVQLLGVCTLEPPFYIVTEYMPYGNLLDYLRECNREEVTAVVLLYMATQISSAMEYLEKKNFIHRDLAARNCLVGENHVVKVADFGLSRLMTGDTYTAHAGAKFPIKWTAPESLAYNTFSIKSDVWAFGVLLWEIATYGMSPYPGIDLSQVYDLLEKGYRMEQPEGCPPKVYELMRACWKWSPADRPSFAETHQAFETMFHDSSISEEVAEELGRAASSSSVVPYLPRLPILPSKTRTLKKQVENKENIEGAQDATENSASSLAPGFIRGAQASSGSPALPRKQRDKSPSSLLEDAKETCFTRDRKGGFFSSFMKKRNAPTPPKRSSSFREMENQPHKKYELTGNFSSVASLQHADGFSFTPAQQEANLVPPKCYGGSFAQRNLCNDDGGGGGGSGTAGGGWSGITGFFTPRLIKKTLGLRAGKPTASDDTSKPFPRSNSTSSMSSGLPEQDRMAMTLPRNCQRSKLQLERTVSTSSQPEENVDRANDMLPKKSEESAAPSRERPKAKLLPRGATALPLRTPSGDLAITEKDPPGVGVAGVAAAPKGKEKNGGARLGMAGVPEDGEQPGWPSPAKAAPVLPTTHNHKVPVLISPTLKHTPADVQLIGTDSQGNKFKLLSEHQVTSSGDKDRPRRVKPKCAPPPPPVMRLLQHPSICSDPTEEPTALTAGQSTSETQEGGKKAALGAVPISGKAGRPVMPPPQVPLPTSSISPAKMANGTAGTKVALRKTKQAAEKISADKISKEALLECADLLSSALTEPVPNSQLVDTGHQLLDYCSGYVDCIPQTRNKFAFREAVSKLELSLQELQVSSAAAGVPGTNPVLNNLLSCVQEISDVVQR
Chain of ALK tyrosine kinase receptor (Homo sapiens) (Q9UM73 19-1620 limits assumed): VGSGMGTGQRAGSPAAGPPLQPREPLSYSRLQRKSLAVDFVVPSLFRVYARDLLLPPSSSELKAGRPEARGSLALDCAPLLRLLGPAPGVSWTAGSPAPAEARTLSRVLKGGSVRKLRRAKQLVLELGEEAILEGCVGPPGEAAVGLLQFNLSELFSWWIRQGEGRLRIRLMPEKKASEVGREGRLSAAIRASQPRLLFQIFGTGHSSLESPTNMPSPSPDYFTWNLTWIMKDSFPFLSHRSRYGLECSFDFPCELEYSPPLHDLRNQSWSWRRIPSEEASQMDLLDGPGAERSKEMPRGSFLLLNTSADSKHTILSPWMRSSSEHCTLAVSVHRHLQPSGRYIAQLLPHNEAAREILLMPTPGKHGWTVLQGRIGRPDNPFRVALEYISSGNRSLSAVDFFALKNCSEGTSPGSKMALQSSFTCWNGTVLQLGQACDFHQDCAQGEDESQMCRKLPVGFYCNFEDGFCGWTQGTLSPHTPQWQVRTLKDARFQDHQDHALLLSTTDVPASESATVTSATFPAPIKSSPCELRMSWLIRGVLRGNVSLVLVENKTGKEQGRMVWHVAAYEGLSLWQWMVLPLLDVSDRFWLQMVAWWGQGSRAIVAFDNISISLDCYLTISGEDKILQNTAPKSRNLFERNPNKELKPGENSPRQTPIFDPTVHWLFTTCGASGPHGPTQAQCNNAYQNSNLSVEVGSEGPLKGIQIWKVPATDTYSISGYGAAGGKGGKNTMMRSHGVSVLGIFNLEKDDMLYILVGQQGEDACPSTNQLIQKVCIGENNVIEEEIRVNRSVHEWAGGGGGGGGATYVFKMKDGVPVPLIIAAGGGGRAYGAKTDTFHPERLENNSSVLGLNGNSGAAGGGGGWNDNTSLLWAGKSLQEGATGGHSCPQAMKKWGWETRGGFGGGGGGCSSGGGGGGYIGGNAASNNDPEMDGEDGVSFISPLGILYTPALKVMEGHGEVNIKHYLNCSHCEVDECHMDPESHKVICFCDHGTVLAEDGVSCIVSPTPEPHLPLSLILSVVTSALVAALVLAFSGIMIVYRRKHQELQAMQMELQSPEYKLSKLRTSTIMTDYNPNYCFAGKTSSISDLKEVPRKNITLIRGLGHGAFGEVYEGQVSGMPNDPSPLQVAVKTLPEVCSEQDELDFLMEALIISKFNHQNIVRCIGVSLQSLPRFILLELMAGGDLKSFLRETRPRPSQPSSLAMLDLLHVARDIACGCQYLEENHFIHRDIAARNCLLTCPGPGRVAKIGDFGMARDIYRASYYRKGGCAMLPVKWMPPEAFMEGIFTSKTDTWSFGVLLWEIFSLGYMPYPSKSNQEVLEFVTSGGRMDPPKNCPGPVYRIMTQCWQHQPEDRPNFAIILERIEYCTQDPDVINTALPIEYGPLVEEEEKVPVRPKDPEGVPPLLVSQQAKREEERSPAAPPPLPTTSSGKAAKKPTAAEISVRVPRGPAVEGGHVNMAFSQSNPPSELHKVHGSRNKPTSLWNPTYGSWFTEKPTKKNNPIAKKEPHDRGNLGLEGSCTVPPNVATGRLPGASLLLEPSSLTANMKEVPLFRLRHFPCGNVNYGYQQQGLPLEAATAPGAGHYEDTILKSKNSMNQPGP

For the compound `COc1cc2c(cc1Nc1nc(N3CCc4ccccc43)c3cc[nH]c3n1)N(C(=O)CN(C)C)CC2`, the inhibition was -1.44% in assay [1]; 1.21% in assay [2]; 3.71% in [3]; 2.76% in assay [4]; 7.27% in [5]; 90% in [6]. Besides, the inhibition in [7] was determined as 85.3%; in assay [8] it was 2.02%; in assay [9], 5.11%; in assay [10], 3.85%.

On to `Cc1ccc(C(=O)NC2CCCCC2)cc1-c1ccc(C(=O)NCC2CC2)cc1`, for which the inhibition in [1] is -0.78%; in [2], 1.39%; in assay [3] it was 2.22%; in [4] it was 4.64%; in assay [5], 6.52%; in [6], 2.91%. Besides, the inhibition in assay [7] turned out to be 4.07%; in assay [8], 4.04%; in assay [9], 8.56%; in [10], 0.41%.

Turning to `COC(=O)Nc1nc2cc(Oc3ccc(NC(=O)Nc4cccc(C(=O)O)c4)cc3)ccc2[nH]1`, the inhibition was 15.4% in assay [1]; 5.1% in assay [2]; 7.71% in assay [3]; -2.66% in assay [4]; 6.45% in assay [5]; -3.78% in [6]. Besides, the inhibition in [7] was -1.37%; in assay [8], -0.6%; in assay [9], 3.96%; in assay [10], -0.47%.

In the case of `CCn1c(-c2nonc2N)nc2cncc(C(=O)N3CCNCC3)c21`, the inhibition came to 1.77% in [1]; 2.95% in assay [2]; 5.17% in assay [3]; 3.16% in [4]; 3.28% in assay [5]; 3.59% in assay [6]. The inhibition in assay [7] was 5.18%; in assay [8], 1.81%; in assay [9], 4.42%; in assay [10], -7.98%.

For the compound `N#Cc1c(NC(=O)c2cccc3ccccc23)sc2c1CCCC2`, the inhibition in assay [1] came to 3.27%; in assay [2], 5.89%; in assay [3], 5.73%; in assay [4], 2.91%; in assay [5], 9.14%; in assay [6] it was 2.92%. Also, the inhibition in [7] is 2.25%; in assay [8], 3.88%; in assay [9] it was 9.55%; in [10], -4.77%.

Turning to `Nc1ncnc2occ(-c3ccc(NC(=O)Nc4cccc(C(F)(F)F)c4)cc3)c12`, the inhibition in [1] stood at 89.2%; in [2], 12.3%; in assay [3], 48.2%; in [4] it was 16.1%; in assay [5], 55.8%; in [6], 6.2%. Also, the inhibition in assay [7] was 21.8%; in assay [8], 33.6%; in assay [9], 64.7%.

For `O=C(Nc1n[nH]c2nc(-c3ccco3)c(Br)cc12)C1CC1`, the inhibition is 26.6% in assay [1]; 3% in assay [2]; 11.5% in assay [3]; 5.46% in assay [4]; 24.1% in assay [5]; 1.26% in [6]. The inhibition in [7] is 4.4%; in assay [8], 3.57%; in assay [9] it was 18.4%; in assay [10], -6.59%.

`CC1=C(C(=O)Nc2ccc3[nH]ncc3c2)C(c2ccc3ccccc3c2)CC(=O)N1` (centres undefined): the inhibition in assay [1] came to 22.1%; in assay [2] it was 4%; in [3], 5.47%; in assay [4] it was 2.85%; in assay [5], 7.38%; in [6] it was 2.78%. Besides, the inhibition is 7.11% in [7], 3.07% in assay [8], 8.71% in assay [9] and -2.62% in assay [10].

Turning to `[O-][S+]1CCN(Cc2ccc(-c3ccc4ncnc(Nc5ccc(OCc6ccccc6)c(F)c5)c4c3)o2)CC1`, the inhibition in [1] is -1.37%; in [2], 2.33%; in assay [3], -0.81%; in assay [4], 1.83%; in [5] it was 5.78%; in assay [6] it was 1.75%. Moreover, the inhibition in assay [7] was 4.79%; in [8], 3.02%; in assay [9] it was 3.87%; in [10], -4.98%.

Consider `CN1CCC(C(=O)Nc2n[nH]c3nnc(-c4ccccc4)cc23)CC1`, for which the inhibition in assay [1] amounted to 5.74%; in assay [2] it was 1.97%; in assay [3] it was 5.41%; in [4], 2.03%; in assay [5], 4.42%; in [6], 2.9%. The inhibition is 6.61% in assay [7], 0.96% in assay [8], 2.58% in assay [9] and -5.95% in assay [10].

As for `COc1cccc(-n2ncc3c(N/N=C/c4cccc(F)c4)ncnc32)c1`, the inhibition in [1] was 51.8%; in [2], 57.7%; in assay [3] it was 89.2%; in assay [4] it was 12%; in [5] it was 69.3%; in [6] it was -1.54%. The inhibition in assay [7] is -1.21%; in [8], 3.52%; in assay [9], 52.4%; in assay [10] it was -2.89%.

Regarding `Nc1nc(-c2ccc3c(c2)C(=Cc2cc(Br)c(O)c(Br)c2)C(=O)N3)cs1`, the inhibition in [1] is 1.95%; in [2] it was -2.03%; in [3] it was 7.8%; in assay [4], 0.56%; in [5], 12.7%; in assay [6] it was -1.31%. Besides, the inhibition in assay [7] came to 1.3%; in assay [8], 0.45%; in [9], 9.86%; in assay [10], 0.81%.

Take `COc1cc2ncn(-c3cc(O[C@H](C)c4ccccc4Cl)c(C(N)=O)s3)c2cc1OC`: the inhibition in assay [1] was determined as 57.9%; in assay [2], 11.5%; in assay [3] it was 47.1%; in [4], 7.25%; in assay [5] it was 47.2%; in [6], 4.18%. Moreover, the inhibition is 19% in assay [7], 4.99% in assay [8], 37.2% in [9] and -0.27% in [10].

In the case of `CS(=O)(=O)CCNCc1ccc(-c2ccc3ncnc(Nc4ccc(OCc5cccc(F)c5)c(C(F)(F)F)c4)c3c2)o1`, the inhibition in assay [1] was 4.21%; in assay [2] it was 4.9%; in assay [3], 2.89%; in assay [4] it was 2.03%; in assay [5] it was 2.75%; in assay [6] it was 1.6%. Moreover, the inhibition in [7] was 2.6%; in assay [8] it was 4.19%; in [9] it was 4.05%; in [10], -5.05%.

As for `CS(=O)(=O)CCNCc1ccc(-c2ccc3ncnc(Nc4ccc(OCc5ccccc5)c(Cl)c4)c3c2)o1`, the inhibition worked out at 2.14% in assay [1]; 0.5% in [2]; 1.92% in assay [3]; 0.58% in assay [4]; 3.7% in assay [5]; 1.08% in assay [6]. The inhibition came to 4.89% in assay [7], 0.92% in assay [8], 5.67% in assay [9] and 0.79% in assay [10].

With `COc1ccc(-c2coc3ncnc(N)c23)cc1`, the inhibition was 2.72% in assay [1]; 4.98% in assay [2]; 10.8% in assay [3]; 3.7% in assay [4]; 12% in assay [5]; 4.4% in assay [6]. Also, the inhibition in assay [7] was 3.97%; in assay [8] it was 3.42%; in assay [9], 8.31%; in assay [10], -5.99%.

In the case of `CCn1c(-c2nonc2N)nc2cncc(C(=O)N3CC[C@H](N)C3)c21`, the inhibition in assay [1] was determined as 3.27%; in assay [2] it was 2.94%; in [3] it was 3.51%; in [4], 4.28%; in assay [5], 4.33%; in [6] it was 3.95%. In addition, the inhibition in assay [7] is 3.52%; in assay [8], 5.33%; in assay [9], 7.29%; in assay [10], -5.66%.
